The campaign covered roughly 5,500 compounds. About 2,000 (36%) were called active. Roughly 18% stayed inconclusive and do not appear here. No stated cut-off is given here; in the data, active means normalized growth mostly below about 0.91 (no sharp cut-off); inconclusive means no clear call, values can overlap the other calls; inactive means mostly above about 0.92. This is one part of the list.
Experiment: chemical genetic growth profiling, strain panel (AID 1159580);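 further: tested at 20 µM; growth read once vehicle control cultures reached saturation at 30 °C; 1 = growth at the plate median or of vehicle wells; lower values mean less growth of the strain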
Conditions: growth OD

Measured: normalized growth

CC1(C)CC[C@]2(C)CC[C@]3(C)C(=CCC4[C@@]5(C)CC[C@H](O)C(C)(C)C5CC[C@]43C)C2C1 (some centres not stated)
inactive: S. cerevisiae deletion strains, locus YJL187C, strain SWE1, active compounds read low 1 | S. cerevisiae deletion strains, locus YJR066W, strain TOR1, active compounds read low 0.993 | S. cerevisiae deletion strains, locus YKL009W, strain mrt4, active compounds read low 0.988 | S. cerevisiae deletion strains, locus YKL068W, active compounds read low 0.985 | S. cerevisiae deletion strains, locus YKL085W, strain MDH1 (second series), active compounds read low 0.999 | S. cerevisiae deletion strains, locus YKL085W, strain MDH1, active compounds read low 0.999 | S. cerevisiae deletion strains, locus YKL160W, strain elf1, active compounds read low 0.987 | S. cerevisiae deletion strains, locus YKL190W, strain CNB1, active compounds read low 1 | S. cerevisiae deletion strains, locus YKR001C, strain vps1, active compounds read low 0.999 | S. cerevisiae deletion strains, locus YKR026C, strain gcn3, active compounds read low 0.989 | S. cerevisiae deletion strains, locus YKR091W, strain srl3, active compounds read low 0.993 | S. cerevisiae deletion strains, locus YLL001W, strain dnm1, active compounds read low 0.987 | S. cerevisiae deletion strains, locus YLL026W, active compounds read low 0.984 | S. cerevisiae deletion strains, locus YLL041C, strain sdh2, active compounds read low 1.01 | S. cerevisiae deletion strains, locus YLR027C, strain aat2, active compounds read low 0.98 | S. cerevisiae deletion strains, locus YLR039C, strain RIC1, active compounds read low 1.02 | S. cerevisiae deletion strains, locus YLR058C, strain SHM2, active compounds read low 1.01 | S. cerevisiae deletion strains, locus YLR102C, strain apc9, active compounds read low 1.01 | S. cerevisiae deletion strains, locus YLR113W, strain HOG1, active compounds read low 0.977 | S. cerevisiae deletion strains, locus YLR221C, strain rsa3, active compounds read low 0.987 | S. cerevisiae deletion strains, locus YLR258W, strain gsy2, active compounds read low 1.01 | S. cerevisiae deletion strains, locus YLR262C, strain YPT6 (second series), active compounds read low 1.01 | S. cerevisiae deletion strains, locus YLR268W, strain sec22, active compounds read low 1.03 | S. cerevisiae deletion strains, locus YLR320W, strain mms22, active compounds read low 0.994 | S. cerevisiae deletion strains, locus YLR342W, strain FKS1, active compounds read low 0.996 | S. cerevisiae deletion strains, locus YLR357W, strain rsc2, active compounds read low 0.971 | S. cerevisiae deletion strains, locus YLR370C, strain arc18, active compounds read low 0.999 | S. cerevisiae deletion strains, locus YLR371W, strain rom2, active compounds read low 0.973 | S. cerevisiae deletion strains, locus YLR384C, strain iki3, active compounds read low 0.967 | S. cerevisiae deletion strains, locus YLR418C, strain cdc73, active compounds read low 0.994 | S. cerevisiae deletion strains, locus YML016C, strain PPZ1, active compounds read low 1.01 | S. cerevisiae deletion strains, locus YML032C, strain rad52, active compounds read low 0.991 | S. cerevisiae deletion strains, locus YML120C, strain ndi1, active compounds read low 0.979 | S. cerevisiae deletion strains, locus YML124C, strain tub3, active compounds read low 0.984 | S. cerevisiae deletion strains, locus YMR058W, strain fet3, active compounds read low 0.988 | S. cerevisiae deletion strains, locus YMR078C, strain ctf18, active compounds read low 0.994 | S. cerevisiae deletion strains, locus YMR125W, strain sto1, active compounds read low 0.994 | S. cerevisiae deletion strains, locus YMR129W, active compounds read low 0.991 | S. cerevisiae deletion strains, locus YMR205C, strain PFK2, active compounds read low 1.01 | S. cerevisiae deletion strains, locus YMR223W, strain ubp8, active compounds read low 0.992 | S. cerevisiae deletion strains, locus YMR231W, strain pep5, active compounds read low 0.997 | S. cerevisiae deletion strains, locus YMR263W, strain SAP30, active compounds read low 0.979 | S. cerevisiae deletion strains, locus YMR307W, strain GAS1, active compounds read low 1.06 | S. cerevisiae deletion strains, locus YNL067W, strain RPL9B, active compounds read low 0.973 | S. cerevisiae deletion strains, locus YNL071W, strain lat1, active compounds read low 0.997 | S. cerevisiae deletion strains, locus YNL153C, strain GIM3, active compounds read low 0.973 | S. cerevisiae deletion strains, locus YNL183C, strain NPR1, active compounds read low 0.984 | S. cerevisiae deletion strains, locus YNL209W, strain ssb2, active compounds read low 0.975 | S. cerevisiae deletion strains, locus YNL233W, strain BNI4, active compounds read low 1.01 | S. cerevisiae deletion strains, locus YNL248C, strain rpa49, active compounds read low 0.985 | S. cerevisiae deletion strains, locus YNL250W, strain rad50, active compounds read low 0.963 | S. cerevisiae deletion strains, locus YNL271C, strain bni1, active compounds read low 0.978 | S. cerevisiae deletion strains, locus YNL298W, strain CLA4, active compounds read low 0.991 | S. cerevisiae deletion strains, locus YNL307C, strain MCK1, active compounds read low 1 | S. cerevisiae deletion strains, locus YNL322C, strain KRE1 (second series), active compounds read low 0.965 | S. cerevisiae deletion strains, locus YNR049C, strain mso1, active compounds read low 0.987 | S. cerevisiae deletion strains, locus YNR052C, strain pop2, active compounds read low 0.968 | S. cerevisiae deletion strains, locus YOL006C, strain TOP1, active compounds read low 1.14 | S. cerevisiae deletion strains, locus YOL012C, strain htz1 1.39 | S. cerevisiae deletion strains, locus YOL147C, strain pex11, active compounds read low 0.98 | S. cerevisiae deletion strains, locus YOR001W, strain rrp6, active compounds read low 1 | S. cerevisiae deletion strains, locus YOR061W, strain CKA2, active compounds read low 1.01 | S. cerevisiae deletion strains, locus YOR069W, strain VPS5, active compounds read low 1.01 | S. cerevisiae deletion strains, locus YOR070C, strain gyp1, active compounds read low 0.991 | S. cerevisiae deletion strains, locus YOR080W, strain dia2, active compounds read low 0.998 | S. cerevisiae deletion strains, locus YOR083W, strain WHI5, active compounds read low 1 | S. cerevisiae deletion strains, locus YOR106W, strain vam3, active compounds read low 0.993 | S. cerevisiae deletion strains, locus YOR136W, strain idh2, active compounds read low 0.994 | S. cerevisiae deletion strains, locus YOR144C, strain elg1, active compounds read low 0.994 | S. cerevisiae deletion strains, locus YOR184W, strain ser1, active compounds read low 1.02 | S. cerevisiae deletion strains, locus YOR231W, strain MKK1, active compounds read low 1.01 | S. cerevisiae deletion strains, locus YOR265W, strain rbl2, active compounds read low 0.996 | S. cerevisiae deletion strains, locus YOR270C, strain vph1, active compounds read low 1.05 | S. cerevisiae deletion strains, locus YOR290C, strain snf2, active compounds read low 0.989 | S. cerevisiae deletion strains, locus YOR316C, strain cot1, active compounds read low 0.993 | S. cerevisiae deletion strains, locus YPL051W, strain arl3, active compounds read low 1 | S. cerevisiae deletion strains, locus YPL078C, strain atp4, active compounds read low 1.01 | S. cerevisiae deletion strains, locus YPL106C, strain sse1, active compounds read low 0.961 | S. cerevisiae deletion strains, locus YPL240C, strain hsp82, active compounds read low 0.988 | S. cerevisiae deletion strains, locus YPL241C, strain CIN2, active compounds read low 0.992 | S. cerevisiae deletion strains, locus YPL256C, strain CLN2, active compounds read low 1.03 | S. cerevisiae deletion strains, locus YPR119W, strain clb2, active compounds read low 0.984 | S. cerevisiae deletion strains, locus YPR141C, strain kar3, active compounds read low 0.971 | S. cerevisiae deletion strains, locus YPR163C, strain tif3, active compounds read low 1 | S. cerevisiae deletion strains, locus YPR167C, strain met16, active compounds read low 0.982 | S. cerevisiae deletion strains, strain wtn01, active compounds read low 1.01 | S. cerevisiae strains, strain wild type, active compounds read low 1.02
